Measured values published in PubChem BioAssay (NCI).
The panel holds about 83,000 compounds, 20% with a hit somewhere; the sample as a whole holds those more often.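 Testing used 96-well plates and a 48-hour single-concentration exposure. Example: -40 means 40% of the starting cells died.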 A number with no mark means an inactive call. Activity calls are given as the source filed them. Rule for the calls: active = growth percent below 10; inactive = the rest.

Assays:
Assay in all cases: NCI-60 one-dose screen, 48 h (100 = growth as untreated, 0 = no growth, -100 = all killed)
Conditions in all cases: 10 µM unless noted
NCI-H23 lung = tested on: NCI-H23 lung
NCI-H226 lung = tested on: NCI-H226 lung
NCI-H322M lung = tested on: NCI-H322M lung
HOP-62 NSCLC = tested on: HOP-62 NSCLC
NCI-H460 lung = tested on: NCI-H460 lung
HOP-92 NSCLC = tested on: HOP-92 NSCLC
NCI-H522 lung = tested on: NCI-H522 lung
A549/ATCC NSCLC = tested on: A549/ATCC NSCLC
786-0 renal = tested on: 786-0 renal
COLO 205 colon = tested on: COLO 205 colon

Row | SMILES | growth (NCI-H23 lung) | growth (NCI-H226 lung) | growth (NCI-H322M lung) | growth (HOP-62 NSCLC) | growth (NCI-H460 lung) | growth (HOP-92 NSCLC) | growth (NCI-H522 lung) | growth (A549/ATCC NSCLC) | growth (786-0 renal) | growth (COLO 205 colon)
1 | C/C(=N\NC(=O)/C=C/CC(=O)O)c1nnn(-c2ccc([N+](=O)[O-])cc2)c1C | 97.8% | 96.9% | 99.1% | 104% | 111% | 74.3% | 98.6% | 102% | 101% | 108%
2 | CCN(CC)S(=O)(=O)c1ccc(-c2nc(C(Cl)Cl)nc3cc(C)nn23)cc1 | 14.6% | 69.7% | 57.1% | 5.6% (active) | 8.65% (active) | -5.03% (active) | 56% | 0.55% (active) | 92.5% | -18.7% (active)
3 | CC(Nc1c(C#N)cnc2ccc(-c3cncc(-c4n[nH]c(=O)o4)c3)cc12)c1ccccc1 (stereo not given) | 17.4% | 2.2% (active) | -4.15% (active) | 8.5% (active) | 11.1% | -20.9% (active) | -20% (active) | 17.7% | 9.83% (active) | -6.04% (active)
4 | CN1CCN(c2ccc(Nc3nc(NCCCNS(=O)(=O)c4ccccc4)c4sccc4n3)cc2)CC1 | 90.6% | 111% | 80.3% | 105% | 36.9% | 59.2% | 44.8% | 62% | 7.25% (active) | 49.2%
5 | COc1ccc2[nH]cc(-c3nc(N)nnc3-c3cn(C)c4ccc(Br)cc34)c2c1 | 43.9% | 34.7% | 53.7% | 38.9% | 15.1% | 44% | 7.41% (active) | 35.6% | 24.1% | 20%
6 | O=C(CN1CCN(c2cc(=O)[nH]c3ccc(F)cc23)CC1)N(c1ccccc1)c1ccccc1 | 99.1% | 103% | 104% | 102% | 104% | 98.4% | 98.3% | 115% | 96% | 115%
7 | O=C(N/N=C\c1ccc(F)cc1)c1ccc2nc(-c3ccc(Br)cc3)[nH]c2c1 | 0.752% (active) | 32.9% | 68.1% | 25.1% | -64.4% (active) | 53.3% | 81% | -3.93% (active) | -32% (active) | 19.2%
8 | C#C[C@]1(O)CC[C@H]2[C@@H]3CC=C4c5sc(N6CCN(C)CC6)nc5CC[C@]4(C)[C@H]3CC[C@@]21C | 57% | 86.8% | 77.4% | 54.8% | 49.2% | 82.7% | 28.1% | 54.7% | -39.2% (active) | 66.5%
9 | NS(=O)(=O)c1ccc(Nc2nc(N/N=C/C=C/c3ccccc3)nc(Nc3ccccc3)n2)cc1 | 40.1% | 58.6% | 56.8% | 56.2% | 6.23% (active) | 83.9% | 66.4% | 69.3% | 37.6% | 55.3%
10 | Brc1cc(-c2cc(-c3ccc4c(c3)OCCO4)[nH]n2)cs1 | 52.2% | 74% | 70.8% | 61% | 24.1% | 65.2% | 29.6% | 42.8% | 79.2% | 57.8%
11 | CCOC(=O)c1cnc2c(-c3ccc(Cl)c(Cl)c3)cnn2c1 | 82% | 80.1% | 90.8% | 69.1% | 99.7% | 39.9% | 66.9% | 96.4% | 90.8% | 76.8%
12 | N#Cc1c(-c2cccs2)cc(-c2cnccn2)nc1SCC(=O)N/N=C/c1ccc(Cl)cc1 | 100% | 98.1% | 99.3% | 99.1% | 103% | 89.4% | 93.7% | 94.6% | 93.9% | 115%
13 | O=C(/C=C/c1cc(Cl)ccc1Cl)Nc1ncc(Cc2ccc(Cl)cc2)s1 | 16.7% | 26.1% | 33.5% | 1.25% (active) | 0.165% (active) | -10.6% (active) | -33.7% (active) | 12.3% | 0.237% (active) | -45.2% (active)
14 | CCOC(=O)c1c(N)c(C#N)cn1Cc1ccc(Cl)cc1Cl | 84.4% | 85.1% | 87.4% | 68.7% | 81.2% | 73.1% | 67.2% | 76.2% | 76.4% | 106%
15 | COc1ccc2c(c1)c(/C=N/Nc1ccnc3cc(Cl)ccc13)cn2C | -80.5% (active) | -52.3% (active) | -95.1% (active) | -81.1% (active) | -79.1% (active) | -81.7% (active) | -65.4% (active) | -69.7% (active) | -81.3% (active) | -86.6% (active)
16 | O=C(CSc1nnc(-c2cccs2)n1-c1ccccc1)Nc1ccccc1F | 90.8% | 96.3% | 103% | 76.9% | 96.6% | 93% | 55% | 89.6% | 99.4% | 70.8%
17 | Cc1ccc(CSC2=C(Cl)CN(c3ccc(Cl)cc3)C2=O)cc1 | 105% | 98.4% | 104% | 103% | 103% | 95.2% | -4.44% (active) | 104% | 105% | 129%
18 | CN(C)c1ccc(-c2cc(-c3c[nH]c4ccccc34)nc(N)c2C#N)cc1 | 54.8% | 62.8% | 69.5% | 33.3% | 7.07% (active) | 27.5% | 2.93% (active) | 25.4% | 17.5% | 22.1%
19 | CNC(=O)Nc1ccc(Nc2cc(-c3ccc(-n4cccn4)cc3)[nH]n2)c(C)c1 | 102% | 104% | 101% | 106% | 97.3% | 173% | 96.1% | 102% | 111% | 124%
20 | CN(C)c1cccc2c(S(=O)(=O)Nc3cccc(-c4csc(NC(=O)CCCCCN5CCN(CCO)CC5)n4)c3)cccc12 | 81.3% | 91.2% | 88.2% | 84.9% | 82.6% | 37.5% | 84.4% | 74.9% | 77.5% | 81.1%
21 | COC(=O)CNC(=O)c1cccc(-c2cc(=O)c3c(OC)c(OC)c(OC)cc3o2)c1 | 98.1% | 95.8% | 85.4% | 119% | 98.7% | 67.6% | 99.6% | 101% | 104% | 114%
22 | O=C1[C@@H]2Cc3c([nH]c4ccccc34)[C@H](c3ccc(Br)cc3)N2C(=O)CN1C1CCN(Cc2c(Cl)cccc2Cl)CC1 | 91.7% | 85.8% | 95.1% | 91.9% | 97.5% | 94.1% | 91.7% | 93% | 99.8% | 105%
23 | NC(=S)n1c(=O)n(-c2cccc(C(F)(F)F)c2)c(=O)c2cc(-c3ccc(F)cc3F)ccc21 | -5.28% (active) | 9.53% (active) | 6.11% (active) | 1.42% (active) | 6.23% (active) | -29.9% (active) | -4.04% (active) | 7.29% (active) | 11.4% | 37.5%
24 | Clc1ccc2c(N/N=C/c3c[nH]c4ccccc34)ccnc2c1 | -88.2% (active) | -52.1% (active) | -89.9% (active) | -75.1% (active) | -87.2% (active) | -88.7% (active) | -77.6% (active) | -24.3% (active) | -89.8% (active) | -85.4% (active)
25 | CCN(CC)CCOc1ccc(C(=C(C)c2ccc(OC)cc2)c2ccc(OCCN(CC)CC)cc2)cc1 | 57.8% | 61.2% | 33.5% | 4.72% (active) | 1.96% (active) | -4.16% (active) | -4.16% (active) | 12.3% | -51.1% (active) | -56.5% (active)
26 | COc1ccccc1N1CCN(C2=C(Cl)C(=O)c3ncccc3C2=O)CC1 | 56.3% | 91% | 92.4% | 93.4% | 75% | 135% | 9.14% (active) | 112% | 107% | 106%
27 | COC(=O)CCCNCCCn1ccc2cc(NCc3cccc(-c4ccccc4)c3C)ccc21 | 61.9% | 69.7% | 97.6% | 81.9% | 81.8% | 22.3% | 91.7% | 84.9% | 74.2% | 64.4%
